Data taken from PubChem BioAssay (NCATS).
Results filed as inconclusive are left out. A call without a number means that no potency is given here. The source made the active and inactive calls. Unless noted, calls follow the shape of the dose curve; as a rule, active = well fitted curve in the direction sought with a large enough effect; inconclusive = small, poorly fitted or top-dose-only effect, or another doubt; inactive = no such curve, though single readings can be large; an effect the other way counts as inactive or inconclusive.

What was measured:
[1] = qHTS for differential inhibitors of proliferation of Plasmodium falciparum line D10 (AID 1877);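 also: parasites grown with compound for 72 h before DNA staining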; also: potency is read from the fitted curve at half-maximal effect
[2] = qHTS for differential inhibitors of proliferation of Plasmodium falciparum line Dd2 (AID 1882); conditions: Potency: Plasmodium falciparum Dd2 proliferation inhibition; also: nearly all actives have a fitted effect of over 65% in size; also: potency is read from the fitted curve at half-maximal effect
Summary of the method: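 SYBR Green DNA fluorescence (ex 485, em 535 nm) after overnight lysis quantifies parasite growth; compound exposure lasted 72 h at 37 C on infected red cells at 2.5% hematocrit, 0.3% parasitemia (final). Artemisinin 0.29 uM and vehicle wells define normalization.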

[3] = qHTS for differential inhibitors of proliferation of Plasmodium falciparum line W2 (AID 1883); conditions: Potency: Plasmodium falciparum W2 proliferation inhibition;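 also: parasites grown with compound for 72 h before lysis and staining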; also: potency is read from the fitted curve at half-maximal effect
[4] = qHTS for differential inhibitors of proliferation of Plasmodium falciparum line HB3 (AID 1886); conditions: Potency: Plasmodium falciparum HB3 proliferation inhibition;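 also: parasites grown with compound for 72 h before SYBR Green readout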; also: potency is read from the fitted curve at half-maximal effect
[5] = qHTS Assay for Modulators of Human Peripheral Myelin Protein 22 (PMP22) Expression/Activity (AID 1967; active = well fitted curve in the direction sought with a large enough effect in the signal ratio; the % refers to the signal ratio)
Summary of the method: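 Engineered MSC80 cells, Pmp22-promoter green and EF-alpha red luciferase reporters; 24h compound treatment at 37 °C. Concentration-response fits on green, red and ratio signals, each overlap-corrected, with %Activity normalized to untreated wells.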

[6] = biological target: Lysosomal alpha-glucosidase (Homo sapiens) (UniProt P10253); test: Confirmation of Inhibitors and Activators of Purified Human alpha-Glucosidase (AID 2115; active = well fitted curve in either direction with a large enough effect); conditions: purified human GAA enzyme activity
Summary of the method: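 Fluorogenic 4-MU-substrate hydrolysis (400 uM substrate, 4 nM human enzyme) over 20 min at room temperature, pH 5.0 citrate buffer plus 0.005% Tween-20; NaOH/glycine stop, then ex 365/em 440 nm read. Titration up to 77 uM; Hill-equation AC50, normalized to no-enzyme and full-activity controls.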

[7] = biological target: Ferritin light chain (Equus caballus) (UniProt P02791); test: qHTS Validation Assay for Identification of Novel General Anesthetics (AID 2323); also: potency is read from the fitted curve at half-maximal effect
Summary of the method: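 Normalized fluorescence response, scaled between free 1-AMA and 1-AMA/apoferritin complex, fitted to a four-parameter Hill equation for concentration-effect values. Binding mix: 10 uM horse-spleen apoferritin, 50% saturated 1-AMA in PBS; read 380/535 nm after 10 min.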

[8] = biological target: ATP-dependent DNA helicase Q1 (Homo sapiens) (UniProt P46063); test: qHTS Validation Assay for Inhibitors of RecQ-Like Dna Helicase 1 (RECQ1) (AID 2353)
Summary of the method: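 RECQ1T1 50 nM; forked duplex (20 bp + 30-nt ss tails) 200 nM, ATP 2 mM final; pH 8.0, 2 mM MgCl2, 2.5 ug/ml poly(dI-dC); 15 min compound preincubation; discontinuous kinetic read over 2 h at RT.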

[9] = biological target: RecQ-like DNA helicase BLM (Homo sapiens) (UniProt P54132); test: qHTS Validation Assay for Inhibitors of Bloom's syndrome helicase (BLM) (AID 2364); also: potency is read from the fitted curve at half-maximal effect
Summary of the method: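 Forked 20-bp duplex substrate (200 nM, TAMRA/BHQ-2) plus 2 mM ATP added after 15 min compound preincubation with 50 nM enzyme, pH 8.0, poly(dI-dC) 2.5 ug/ml. Strand separation followed by fluorescence (525/598 nm) over 2 h, normalized to enzyme-free and DMSO controls.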

[10] = Cytometric Cell-Based qHTS for Inhibitors of the mTORC1 Signaling Pathway in MEF (Tsc2-/-, p53-/-) Cells (AID 2660);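 also: Tsc2 and p53 null MEFs carrying empty vector with compound for 24 h; percent of cells above a phospho-rpS6 to PI ratio cutoff in each well; series mostly up to about 38 µM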
Summary of the method: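 Cells are plated, treated with compound for 24 hrs at 37 degree Celsius, then fixed, blocked and immunostained for phospho-rpS6 Ser235/236. Propidium iodide counterstain follows. Per-well % positive cells is derived from the PI-normalized phospho-S6 signal.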

[11] = High Content Imaging Cell-Based qHTS for Inhibitors of the mTORC1 Signaling Pathway in MEF (Tsc2-/-, p53-/-) Cells (AID 2666);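 also: percent of cells scored positive for phospho-rpS6 Ser235/236 immunostaining by imaging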
Summary of the method: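 Tsc2-/-, p53-/- MEFs (empty-vector stable) grown in DMEM + 10% FBS were exposed to compounds for 24 hrs at 37 degree Celsius, fixed, and stained with Alexa-488 anti-phospho-rpS6 Ser235/236 plus Hoechst. Imaging gave the percentage of positive cells per well.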

[12] = High Content Imaging Cell-Based qHTS for Inhibitors of the mTORC1 Signaling Pathway in MEF Cells (AID 2667);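 also: Tsc2-/- p53-/- MEFs stably re-expressing wild-type Tsc2 exposed 24 h; series mostly up to about 38 µM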
Summary of the method: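 Tsc2-/-, p53-/- MEFs stably re-expressing WT Tsc2, grown in DMEM + 10% FBS, were treated with compounds for 24 hrs at 37 degree Celsius, fixed, and stained with Alexa-488 phospho-rpS6 Ser235/236 antibody plus Hoechst; results given as % positive cells.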

[13] = Cytometry Cell-Based qHTS for Inhibitors of the mTORC1 Signaling Pathway in MEF cells (AID 2668);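 also: Tsc2-/- p53-/- mouse embryonic fibroblasts stably re-expressing wild-type Tsc2; percent cells positive for phospho-rpS6 Ser235/236 relative to propidium iodide stain; series mostly up to about 38 µM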
Summary of the method: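 In MEFs grown in DMEM + 10% FBS, a 24 hrs compound exposure preceded imaging of phospho-rpS6 Ser235/236 by laser-scanning cytometry.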

[14] = Validation screen for small molecules that induce DNA re-replication in MCF 10A normal breast cells (AID 463097); also: nearly all actives have a fitted effect of over 60% in size
Summary of the method: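 Following 48 hr compound incubation (37 C, 5% CO2), MCF 10A cells receive Hoechst for 40 min at 37 C. Nuclei are then scanned (excitation 405 nm, emission 500-530 nm) for total fluorescence intensity.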

[15] = biological target: Ubiquitin carboxyl-terminal hydrolase 2 (Homo sapiens) (UniProt O75604); test: qHTS Validation Assay for Inhibitors of Ubiquitin-specific Protease USP2a Using CHOP2 as the Reporter (AID 463106)
Summary of the method: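 Readout was coupled fluorescence (Ex 485/Em 531 nm), read 60 min after adding 25 nM final Ub-CHOP2 and 25 nM reporter substrate. Beforehand, 10 nM final USP2 core had 30 min at RT with compound in pH 8.0 buffer. Curves were fitted after normalization to NEM and flagged for artifacts using time-zero reads.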

[16] = biological target: DNA polymerase III PolC-type (Bacillus subtilis (strain 168)) (UniProt P13267); test: qHTS Validation Assay for the Inhibitors of DNA Replication in Gram-Positive Bacteria (AID 485295);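 also: reconstituted holoenzyme with PolC plus beta clamp SSB and primase; PicoGreen fluorescence of double-stranded DNA made on primed circular M13 template; series mostly up to about 57 µM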
Summary of the method: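 Inhibition of DNA synthesis by the reconstituted PolC holoenzyme, monitored through PicoGreen staining of dsDNA formed from ssM13Gori, dNTPs and NTPs, with compound preincubation and room-temperature reaction.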

[17] = biological target: Tumor susceptibility gene 101 protein (Homo sapiens) (UniProt Q99816); test: qHTS Validation Assay for Iinhibitors of HIV-1 Budding by Blocking the Interaction of PTAP/TSG101 (AID 485342; calls by dose curve)
Summary of the method: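 Compound wells held the Tsg101 binding domain (10 uM) and a FITC-conjugated PTAP peptide (50 nM) in buffer at pH 7.5 containing 0.15 M NaCl and 0.01% Tween 20; polarization was recorded after 20 min, r.t.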

[18] = qHTS Validation Assay to Find Inhibitors of Chronic Active B-Cell Receptor Signaling (AID 485345; active = well fitted curve in the direction sought with a large enough effect in the main read-out, with a control signal flat, not every such curve was filed as active)
Summary of the method: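 Read-out: ratio of filter-corrected green (IkappaBalpha fusion) to red (native) luciferase signal in doxycycline-induced TMD8 cells after 4 h at 37C. Titration spanned 46 uM–3 nM; Data were normalised to basal cells and 10 uM MG-132 wells.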

Chain of DNA polymerase III PolC-type (Bacillus subtilis (strain 168)) (P13267 whole entry, looked up): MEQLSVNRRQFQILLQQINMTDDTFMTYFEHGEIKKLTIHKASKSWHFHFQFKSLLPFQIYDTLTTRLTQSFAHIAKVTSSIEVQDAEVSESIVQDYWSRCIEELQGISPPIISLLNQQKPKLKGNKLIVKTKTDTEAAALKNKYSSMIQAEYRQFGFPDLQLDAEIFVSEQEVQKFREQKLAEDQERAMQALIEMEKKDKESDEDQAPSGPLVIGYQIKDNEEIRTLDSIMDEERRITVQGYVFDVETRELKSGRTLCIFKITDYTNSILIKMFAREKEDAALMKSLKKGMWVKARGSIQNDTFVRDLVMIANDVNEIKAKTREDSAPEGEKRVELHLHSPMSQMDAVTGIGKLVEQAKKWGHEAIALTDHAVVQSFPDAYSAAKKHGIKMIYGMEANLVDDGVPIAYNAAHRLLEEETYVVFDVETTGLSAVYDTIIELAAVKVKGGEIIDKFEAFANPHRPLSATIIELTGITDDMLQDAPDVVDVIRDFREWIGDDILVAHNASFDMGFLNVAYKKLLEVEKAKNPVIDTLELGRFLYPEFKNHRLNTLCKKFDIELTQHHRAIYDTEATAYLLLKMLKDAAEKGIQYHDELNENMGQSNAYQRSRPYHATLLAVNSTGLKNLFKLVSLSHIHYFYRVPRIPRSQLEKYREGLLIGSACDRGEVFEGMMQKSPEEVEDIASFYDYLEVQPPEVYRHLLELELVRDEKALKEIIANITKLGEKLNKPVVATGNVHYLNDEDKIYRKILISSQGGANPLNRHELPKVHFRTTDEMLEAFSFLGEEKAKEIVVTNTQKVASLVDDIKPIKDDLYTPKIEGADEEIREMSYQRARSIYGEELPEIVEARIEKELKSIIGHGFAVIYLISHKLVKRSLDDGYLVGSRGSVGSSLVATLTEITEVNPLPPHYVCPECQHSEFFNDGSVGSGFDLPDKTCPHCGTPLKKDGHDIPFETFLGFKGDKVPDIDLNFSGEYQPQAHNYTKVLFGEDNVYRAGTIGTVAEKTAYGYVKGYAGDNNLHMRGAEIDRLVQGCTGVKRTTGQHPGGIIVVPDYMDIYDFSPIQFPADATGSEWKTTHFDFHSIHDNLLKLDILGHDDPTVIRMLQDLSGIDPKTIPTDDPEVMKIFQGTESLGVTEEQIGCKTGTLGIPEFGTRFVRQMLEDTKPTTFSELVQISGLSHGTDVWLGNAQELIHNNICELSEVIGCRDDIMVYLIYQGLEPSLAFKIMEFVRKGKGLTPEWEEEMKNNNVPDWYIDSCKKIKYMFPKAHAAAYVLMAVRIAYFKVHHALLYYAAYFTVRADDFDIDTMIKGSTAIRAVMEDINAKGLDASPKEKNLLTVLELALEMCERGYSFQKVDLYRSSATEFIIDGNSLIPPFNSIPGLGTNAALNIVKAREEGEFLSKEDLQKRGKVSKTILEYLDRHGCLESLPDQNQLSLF
Chain of RecQ-like DNA helicase BLM (Homo sapiens) (P54132 whole entry, looked up): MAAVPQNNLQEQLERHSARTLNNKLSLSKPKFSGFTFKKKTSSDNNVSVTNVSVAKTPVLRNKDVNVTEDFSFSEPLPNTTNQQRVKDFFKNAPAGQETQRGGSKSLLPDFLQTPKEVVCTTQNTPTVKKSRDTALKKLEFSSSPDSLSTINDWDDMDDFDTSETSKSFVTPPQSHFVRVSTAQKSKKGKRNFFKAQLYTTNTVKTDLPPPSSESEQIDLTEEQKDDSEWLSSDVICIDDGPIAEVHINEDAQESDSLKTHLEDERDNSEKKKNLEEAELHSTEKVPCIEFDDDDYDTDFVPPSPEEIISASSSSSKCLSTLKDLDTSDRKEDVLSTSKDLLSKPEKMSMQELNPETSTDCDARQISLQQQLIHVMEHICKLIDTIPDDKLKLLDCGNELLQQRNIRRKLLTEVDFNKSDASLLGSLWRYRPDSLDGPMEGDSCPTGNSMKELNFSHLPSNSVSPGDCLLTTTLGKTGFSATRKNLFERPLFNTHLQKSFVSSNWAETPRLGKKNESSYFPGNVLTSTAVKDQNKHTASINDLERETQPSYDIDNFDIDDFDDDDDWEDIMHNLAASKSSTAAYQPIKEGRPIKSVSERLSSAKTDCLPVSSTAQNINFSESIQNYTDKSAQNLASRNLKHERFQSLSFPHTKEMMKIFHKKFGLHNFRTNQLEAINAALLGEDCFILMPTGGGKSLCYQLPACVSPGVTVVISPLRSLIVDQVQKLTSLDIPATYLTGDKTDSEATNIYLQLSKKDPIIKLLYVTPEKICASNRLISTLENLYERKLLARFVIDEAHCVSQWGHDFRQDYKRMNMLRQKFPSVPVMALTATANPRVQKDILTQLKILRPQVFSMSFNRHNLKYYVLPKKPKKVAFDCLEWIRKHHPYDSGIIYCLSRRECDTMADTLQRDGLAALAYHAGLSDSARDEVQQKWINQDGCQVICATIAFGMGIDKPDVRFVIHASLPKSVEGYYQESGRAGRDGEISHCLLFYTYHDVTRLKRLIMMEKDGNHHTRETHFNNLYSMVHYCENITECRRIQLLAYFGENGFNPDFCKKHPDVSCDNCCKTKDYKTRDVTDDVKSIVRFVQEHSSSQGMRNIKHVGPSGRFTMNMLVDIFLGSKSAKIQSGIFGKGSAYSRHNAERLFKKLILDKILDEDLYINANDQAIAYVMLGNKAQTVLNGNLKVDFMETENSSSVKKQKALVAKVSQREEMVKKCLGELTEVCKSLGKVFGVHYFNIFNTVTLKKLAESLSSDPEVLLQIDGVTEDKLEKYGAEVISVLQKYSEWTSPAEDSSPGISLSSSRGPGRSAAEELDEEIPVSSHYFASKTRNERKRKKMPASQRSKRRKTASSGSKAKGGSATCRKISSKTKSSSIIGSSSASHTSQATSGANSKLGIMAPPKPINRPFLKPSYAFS
Chain of Tumor susceptibility gene 101 protein (Homo sapiens) (Q99816 whole entry, looked up, the tested form may be a part): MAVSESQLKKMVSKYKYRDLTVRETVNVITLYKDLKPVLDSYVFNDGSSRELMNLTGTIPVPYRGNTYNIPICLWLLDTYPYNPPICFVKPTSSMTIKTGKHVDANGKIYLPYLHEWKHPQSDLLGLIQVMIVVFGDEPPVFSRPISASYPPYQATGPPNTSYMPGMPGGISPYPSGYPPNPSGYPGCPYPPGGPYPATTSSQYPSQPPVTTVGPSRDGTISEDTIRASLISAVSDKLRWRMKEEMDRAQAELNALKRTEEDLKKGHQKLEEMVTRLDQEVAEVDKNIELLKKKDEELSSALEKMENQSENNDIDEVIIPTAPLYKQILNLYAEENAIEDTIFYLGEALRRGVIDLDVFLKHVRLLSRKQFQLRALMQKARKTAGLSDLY
Chain of ATP-dependent DNA helicase Q1 (Homo sapiens) (P46063 whole entry, looked up): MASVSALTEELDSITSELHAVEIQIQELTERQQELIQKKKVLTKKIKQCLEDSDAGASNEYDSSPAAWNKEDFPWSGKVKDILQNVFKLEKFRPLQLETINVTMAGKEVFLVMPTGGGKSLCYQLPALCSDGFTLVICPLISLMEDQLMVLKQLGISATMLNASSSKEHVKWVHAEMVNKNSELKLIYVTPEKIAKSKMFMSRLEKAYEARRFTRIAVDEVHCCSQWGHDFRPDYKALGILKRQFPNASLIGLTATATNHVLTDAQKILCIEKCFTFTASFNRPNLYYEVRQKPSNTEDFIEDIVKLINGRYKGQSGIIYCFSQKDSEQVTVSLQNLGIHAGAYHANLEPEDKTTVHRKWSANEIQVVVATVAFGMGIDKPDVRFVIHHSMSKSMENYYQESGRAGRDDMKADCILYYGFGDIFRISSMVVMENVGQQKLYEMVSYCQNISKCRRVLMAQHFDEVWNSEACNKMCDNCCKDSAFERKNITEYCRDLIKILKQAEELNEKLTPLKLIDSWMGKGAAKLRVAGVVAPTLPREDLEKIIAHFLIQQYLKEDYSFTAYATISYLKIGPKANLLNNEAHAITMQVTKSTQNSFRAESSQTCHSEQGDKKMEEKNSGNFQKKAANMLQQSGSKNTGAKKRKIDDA
Chain of Ubiquitin carboxyl-terminal hydrolase 2 (Homo sapiens) (O75604 whole entry, looked up): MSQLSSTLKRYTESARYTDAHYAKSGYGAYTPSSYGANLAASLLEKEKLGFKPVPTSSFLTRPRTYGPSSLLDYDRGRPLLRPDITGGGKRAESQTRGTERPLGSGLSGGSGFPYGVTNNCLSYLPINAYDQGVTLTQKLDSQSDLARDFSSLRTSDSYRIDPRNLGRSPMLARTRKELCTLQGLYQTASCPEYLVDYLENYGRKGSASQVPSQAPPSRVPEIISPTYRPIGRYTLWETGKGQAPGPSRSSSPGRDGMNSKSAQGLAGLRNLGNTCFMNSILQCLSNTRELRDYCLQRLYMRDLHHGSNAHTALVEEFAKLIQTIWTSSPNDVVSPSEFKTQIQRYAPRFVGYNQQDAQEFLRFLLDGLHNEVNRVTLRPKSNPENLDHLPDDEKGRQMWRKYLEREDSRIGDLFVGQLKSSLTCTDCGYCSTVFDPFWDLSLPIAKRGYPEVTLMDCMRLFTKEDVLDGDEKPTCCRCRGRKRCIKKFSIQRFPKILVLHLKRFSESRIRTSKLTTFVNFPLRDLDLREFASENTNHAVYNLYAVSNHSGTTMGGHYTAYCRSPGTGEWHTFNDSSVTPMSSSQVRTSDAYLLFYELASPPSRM
Chain of Ferritin light chain (Equus caballus) (P02791 2-175 limits assumed): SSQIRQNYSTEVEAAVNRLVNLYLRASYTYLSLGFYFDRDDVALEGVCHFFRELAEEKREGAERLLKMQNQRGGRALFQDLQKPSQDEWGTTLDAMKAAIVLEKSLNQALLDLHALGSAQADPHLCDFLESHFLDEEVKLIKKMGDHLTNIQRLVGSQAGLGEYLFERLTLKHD

| Structure (SMILES) | Potency [1] | Potency [2] | Potency [3] | Potency [4] | outcome [5] | outcome [6] | Potency [7] | Potency [8] | Potency [9] | outcome [10] | Potency [11] | Potency [12] | Potency [13] | Potency [14] | Potency [15] | Potency [16] | outcome [17] | outcome [18] |
| --- | --- | --- | --- | --- | --- | --- | --- | --- | --- | --- | --- | --- | --- | --- | --- | --- | --- | --- |
| OC[C@H]1NC[C@@H](O)[C@@H]1O | inactive | inactive | inactive | inactive | inactive | inactive | inactive | inactive | inactive | inactive | inactive | inactive | inactive | inactive | inactive | inactive | – | – |
| CC(=O)NCCc1c[nH]c2ccc(O)cc12 | inactive | inactive | inactive | inactive | inactive | – | inactive | inactive | – | inactive | inactive | inactive | inactive | inactive | inactive | inactive | inactive | inactive |
| CC(C)Cn1c(=O)n(C)c(=O)c2[nH]cnc21 | inactive | inactive | inactive | inactive | inactive | – | inactive | inactive | inactive | inactive | inactive | inactive | inactive | inactive | inactive | inactive | inactive | – |
| N[C@H](C(=O)O)c1cc(O)cc(O)c1 | inactive | inactive | inactive | inactive | inactive | – | inactive | inactive | – | inactive | inactive | inactive | inactive | inactive | inactive | inactive | inactive | inactive |
| CCn1c(=O)[nH]c2cc(Cl)c(Cl)cc21 | inactive | inactive | inactive | inactive | – | – | inactive | inactive | – | inactive | inactive | inactive | inactive | inactive | inactive | inactive | inactive | – |
| O=C(O)c1ccccc1Nc1ccccc1 | inactive | inactive | inactive | inactive | – | – | inactive | inactive | – | inactive | inactive | inactive | inactive | inactive | inactive | inactive | inactive | – |
| O=[N+]([O-])c1cccc2cn[nH]c12 | inactive | inactive | inactive | inactive | inactive | – | – | inactive | – | inactive | inactive | inactive | inactive | inactive | inactive | inactive | inactive | inactive |
| N[C@H](C(=O)O)[C@H]1C[C@@H]1C(=O)O | inactive | inactive | inactive | inactive | – | – | inactive | inactive | inactive | inactive | inactive | inactive | inactive | inactive | inactive | inactive | inactive | inactive |
| O=C(O)/C=C/c1ccc(O)c(O)c1 | inactive | inactive | inactive | inactive | – | – | inactive | inactive | inactive | inactive | inactive | inactive | inactive | inactive | inactive | inactive | inactive | inactive |
| CC1C(=O)N(C)C(=O)c2nc[nH]c21 (stereo not given) | inactive | inactive | inactive | inactive | inactive | – | inactive | inactive | – | inactive | inactive | inactive | – | inactive | inactive | inactive | inactive | – |
| CCCCCC(O)CCCC(=O)O (stereo not given) | inactive | inactive | inactive | inactive | inactive | – | – | inactive | inactive | inactive | inactive | inactive | inactive | inactive | inactive | – | inactive | inactive |
| N[C@@H](CCC(=O)N[C@H](CSN=O)C(=O)NCC(=O)O)C(=O)O | inactive | inactive | inactive | inactive | – | – | inactive | inactive | – | inactive | inactive | inactive | inactive | inactive | inactive | inactive | inactive | inactive |
| C[N+](C)(C)CC=O | inactive | inactive | inactive | inactive | – | – | inactive | inactive | – | inactive | inactive | inactive | inactive | inactive | inactive | inactive | inactive | – |
| COc1ccc2c(c1)c(CC(=O)O)c(C)n2C(=O)c1ccccc1 | inactive | inactive | inactive | inactive | inactive | – | inactive | inactive | – | inactive | inactive | inactive | inactive | inactive | – | inactive | inactive | inactive |
| O=C(O)C1=CCCN(CCON=C(c2ccccc2)c2ccccc2)C1 | inactive | inactive | 5.62 µM (active) | inactive | – | – | inactive | inactive | – | inactive | inactive | inactive | inactive | inactive | inactive | inactive | inactive | – |
| CC(C)C[C@H](NC(=O)C1OC1C(=O)O)C(=O)NCCCCN=C(N)N (stereo not given in full) | 3.55 µM (active) | 6.31 µM (active) | 2.51 µM (active) | 2.51 µM (active) | inactive | – | inactive | inactive | – | inactive | inactive | inactive | inactive | inactive | – | inactive | inactive | inactive |
| NC(=O)CNCCC(c1ccccc1)c1ccccc1 | inactive | 4.47 µM (active) | 2.24 µM (active) | inactive | – | – | inactive | inactive | – | inactive | inactive | inactive | inactive | inactive | inactive | inactive | inactive | inactive |
| CCCCCCC/C=C\CCCCCCCCC(=O)O | inactive | inactive | inactive | inactive | inactive | – | 31.6 µM (active) | – | 28.2 µM (active) | inactive | inactive | inactive | inactive | – | – | inactive | inactive | inactive |
